ST2 IL33 inh = inhibitors of human ST2 (IL1RL1) binding to IL-33, primary screen, biochemical, AlphaLISA | AlphaLISA ST2-Fc/biotin-IL-33 interaction, 1 h | Interleukin-1 receptor-like 1 (Homo sapiens), Q01638 | actives 2.3% (n = 78,000) | inhibition, % for hits at 17 µM; in the data active = inhibition above about 30%
Target sequence (Q01638 whole entry, looked up): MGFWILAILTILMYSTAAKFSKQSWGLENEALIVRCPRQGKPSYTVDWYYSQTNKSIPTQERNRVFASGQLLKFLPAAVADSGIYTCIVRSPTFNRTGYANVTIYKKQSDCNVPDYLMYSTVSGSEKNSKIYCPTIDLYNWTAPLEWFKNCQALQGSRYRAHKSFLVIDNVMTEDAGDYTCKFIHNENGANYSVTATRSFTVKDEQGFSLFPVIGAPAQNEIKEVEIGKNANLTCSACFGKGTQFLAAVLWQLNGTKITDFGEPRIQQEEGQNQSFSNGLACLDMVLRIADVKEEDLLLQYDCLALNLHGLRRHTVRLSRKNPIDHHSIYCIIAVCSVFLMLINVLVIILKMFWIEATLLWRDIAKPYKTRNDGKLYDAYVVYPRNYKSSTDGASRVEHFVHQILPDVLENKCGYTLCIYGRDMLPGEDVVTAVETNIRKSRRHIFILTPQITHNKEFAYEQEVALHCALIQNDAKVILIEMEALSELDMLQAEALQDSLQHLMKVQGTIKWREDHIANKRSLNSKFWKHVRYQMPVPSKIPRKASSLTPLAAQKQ
Starred values were filed as active, the others as inactive; i = inactive; ! = not confirmed by another sample. Shown is part of a subset that was picked to be rich in hits.

SMILES	ST2 IL33 inh
CNC(=O)N1C(=O)C(=O)c2ccccc21	i
O=C(CN1C(=O)S/C(=C\c2ccccc2)C1=O)Nc1nccs1	i
COc1ccccc1N1C(=O)CC(N2CCOCC2)C1=O (configuration not stated)	i
CC(C)(C)C1CCC2(CC1)SCC(=O)N2c1ccc(Cl)cc1 (configuration not stated)	36%*
Cc1cc(N2C(=O)c3cccc([N+](=O)[O-])c3C2=O)no1	i
CCN(Cc1ccccc1)Cc1ccc(NC(C)=O)cc1	i
COCc1nc(NC(C)c2cc(OC)ccc2OC)c2cnn(C)c2n1 (configuration not stated)	i
Cc1ccc(N2C(=O)NC3CC2(C)Oc2ccccc23)cc1C (configuration not stated)	i
CCOC(=O)c1sc2ncnc(N3CCCCC3C)c2c1C (configuration not stated)	i
Cc1ccc(NCC2OCc3ccccc3CO2)cc1	97%*
O=C(Nc1c(Cl)cccc1Cl)c1cc(-c2cccs2)on1	i
C=CCN(Cc1ccccc1OC)C(=O)c1csc(C)n1	i
O=C(COc1ccc(Br)cc1Cl)N1CCc2ccccc21	i
O=C(NC1CC1)c1cn(C2CCCCC2)cc(C(=O)NC(c2ccccn2)C(F)(F)F)c1=O (configuration not stated)	i
O=C(CCN1C(=O)c2cccc([N+](=O)[O-])c2C1=O)Nc1ccc(F)cc1	i
CC1=CC(C)(C)N(C(=O)CN2C(=O)c3ccccc3C2=O)c2ccccc21	i
O=c1c(-c2ccccc2CN2CCOCC2)ccc2n1C[C@H]1C[C@@H]2CN(Cc2cccs2)C1	i
COc1ccc(OC)c(NC(=O)c2ccc(C)c(Cl)c2)c1	i
Cc1ccc(NC(=O)c2cccc(S(=O)(=O)N3CCCCC3)c2)cc1	i
N#Cc1cc2[nH]c3ccccc3c2n(-c2ccc([N+](=O)[O-])cc2)c1=N	34%*!
COC(=O)c1ccc(CSc2nc3c([nH]c4ccccc43)c(=O)n2C)o1	i
COc1ccc(NC(=O)c2noc3c2CCCCC3)cc1	i
CCOc1ccc(C(=O)Nc2ccc3nn(-c4ccc(OC)c(Cl)c4)nc3c2)cc1[N+](=O)[O-]	40%*
CC(C)CN1CC(C(=O)NCc2nncn2C2CCCCC2)CC1=O (configuration not stated)	i
Cn1c(=O)c2cn(-c3ccccc3N)cc2n(C)c1=O	i
SMILES	ST2 IL33 inh
NC(=O)c1cccn1Cc1cccc(Cl)c1	i
COc1cccc2c1OCC(C(=O)NCc1c(C)noc1C)C2 (configuration not stated)	i
CCn1c(C2CCCN(C/C=C/c3ccc(F)cc3)C2)n[nH]c1=O (configuration not stated)	i
CN1CCN(S(=O)(=O)c2cc(C(=O)N3CCCC3)cs2)CC1	i
O=C(CCCn1c(=O)c2sccc2n(Cc2ccccc2F)c1=O)NCc1ccco1	i
CCC(=O)Nc1cccc(C(=O)NC2C=CS(=O)(=O)C2)c1 (configuration not stated)	i
CCC(=O)NC(N)=Nc1nc(C)c2cc(C)ccc2n1	i
C=CCN1C(=O)NC(=O)/C(=C/c2cccc(OCc3ccccc3Cl)c2)C1=O	i
COc1ccccc1N1C(=O)c2ccc(-c3nc4ccccc4c(=O)o3)cc2C1=O	i
COc1ccc(-c2nc3sccn3c2Nc2ccc3c(c2)OCO3)cc1	30%*
Cc1cc(C(=O)Nc2sc3c(c2C(N)=O)CCC(C)C3)ccc1[N+](=O)[O-] (configuration not stated)	i
O=C(Nc1ccccn1)c1cccc(S(=O)(=O)N2CCCCC2)c1	i
Cc1ccc(C)c(N2CCN(Cc3cc4c(cc3[N+](=O)[O-])OCO4)CC2)c1	32%*
CC1=C[C@@H](CNC(=O)c2ccccc2)[C@H](C(C)C)C[C@H]1CC(=O)O	i
COc1ccc(C(=O)N2CCCCCC2)cc1OC	i
O=C(Nc1ccccc1I)c1cc([N+](=O)[O-])ccc1Cl	i
CCC(C)NC(=O)c1cc2c(=O)n3ccccc3nc2n1C (configuration not stated)	i
O=C1C2C(C(=O)N1c1ccc(Cl)cc1Cl)[C@H]1C=C[C@@H]2CC1 (some centres not stated)	i
Cc1cc(N(C)CCO)nc(-c2cccnc2)n1	i
O=C(CSc1nnnn1-c1ccc(F)c(Cl)c1)c1ccccc1	i
O=C(NCCc1c[nH]c2ccccc12)c1ccccc1Br	i
CN1CCN2C[C@@H](NC(=O)c3nc4ccccc4[nH]3)C[C@H]2C1	i
O=C(NCc1nccn1Cc1ccccc1)c1ccc(-n2cnnn2)cc1	i
CSc1ccccc1NC(=O)c1noc2c1CCc1ccccc1-2	i
COc1cc(/C=C2\SC(c3ccc(C)cc3)=NC2=O)cc(OC)c1O	80%*
SMILES	ST2 IL33 inh
COc1ccc(CN2C(=S)N(CC(C)C)[C@H]3[C@@H]2[C@H]2OC(=O)[C@@H]3C[C@H]2O)cc1	i
O=C(Nc1ccccc1[N+](=O)[O-])c1cccc(S(=O)(=O)N2CCCCC2)c1	43%*
CCOc1ccc2oc(-c3ccccc3)c(C(=O)O)c2c1	i
CCNc1ccnc(-c2cccc3[nH]ccc23)n1	i
Cc1ccc(N2C(=O)C3CCCCC3C2=O)cc1F (configuration not stated)	i
Cc1ccc(Cl)cc1NC(=O)c1cc2c(=O)n3cccc(C)c3nc2s1	i
CCN(CC)CCN(C)Cc1cc(I)c(O)c(OC)c1	94%*
O=C(O[n+]1ccc(N2CCOCC2)cc1)N1CCCCC1	i
Cc1cc[n+](C2C(c3ccc([N+](=O)[O-])cc3)C(C#N)=C([S-])NC2(O)C2CC2)cc1 (configuration not stated)	59%*
CCOC(=O)c1cc(-c2ccc(F)cc2)no1	i
CCCCOc1ccc(/C=c2\sc3nc(=O)c(C)nn3c2=O)cc1	i
O=C(N[C@H]1CCCC[C@@H]1O)c1ccc(CSc2ncccn2)o1	i
O=C(O)CNc1cc(-c2ccccc2C(F)(F)F)c2cc[nH]c2n1	i
C[C@H]1[C@@H]2[C@H]3OC(=O)[C@@H](C)[C@@H]3CC[C@@]2(C)CC[C@@H]1NC(=O)C1CC1	i
Cc1ccc(Cl)cc1N(CC(=O)Nc1ccccc1F)S(C)(=O)=O	i
O=C(Cn1nc(-c2ccccc2)ccc1=O)NCCCN1CCC(Cc2ccccc2)CC1	53%*
O=C(O)COc1ccc(NC(=O)c2ccc([N+](=O)[O-])cc2)cc1	i
COc1cc(OC)c(OC)cc1CN1CCN(Cc2cc(OC)c(OC)cc2[N+](=O)[O-])CC1	i
Cc1cc([N+](=O)[O-])c(C)cc1-c1ccc(/C=C(\C#N)c2nc3ccccc3[nH]2)o1	38%*
CCOc1ccc(/C=C2\N=C(c3ccccc3OC)OC2=O)cc1OCC	34%*
O=C(NC[C@H]1O[C@@H](CO)[C@@H](O)[C@H]1N1CCN(c2cccc(C(F)(F)F)c2)CC1)c1cccs1	i
O=C(NCc1cccnc1)c1ccc2c(Cl)c3c(nc2c1)CCCC3	i

Compound activity from PubChem.
